Test [1] concerns TRPC4 beta (transient receptor potential cation channel C4), mouse. Kind of test: activators of mouse TRPC4 channel, confirmation, cell-based, Fluo4 calcium, HEK293 TRPC4beta/mu-opioid, duplicates, 10 µM (AID 2426;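 active means fluorescence ratio normalized to control raised more than 50% in primary screen plus both repeat runs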). The following applies: Fluo4 calcium fluorescence, at 10 µM; hits give high values.
The test system of test [2] is transient receptor potential cation channel C4 beta (TRPC4), mouse. Kind of test: activators of mouse TRPC4 channel, confirmation, cell-based, second round, Fluo4, HEK293 TRPC4beta/mu-opioid, 1 µM (AID 2461;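 active means primary screen active and over 50% activation in each of two duplicate runs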). The settings on record: Fluo4 calcium fluorescence, at 1 µM; hits give high values.
For test [3], the system named is TRPC4 (transient receptor potential cation channel C4 beta), mouse. Kind of test: positive allosteric modulators of mouse TRPC4, confirmation, cell-based, second round, Fluo-4, HEK293 TRPC4beta/mu-opioid, 1 µM (AID 2554;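 active means primary screen hit whose fluorescence ratio, in both repeats, exceeds the weak agonist control mean by 3 SD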). The settings on record: DAMGO EC20, Fluo-4 calcium flux, at 1 µM; hits give high values. (Calcium flux is commonly read through the fluorescence of an indicator in the cells.)

The subject of test [4] is TRPC4 beta (transient receptor potential cation channel C4), mouse. Kind of test: positive allosteric modulators of mouse TRPC4, confirmation, cell-based, Fluo-4, HEK293 TRPC4beta/mu-opioid (AID 2555;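 active means primary screen hit whose calcium fluorescence ratio, in both repeats, exceeds the weak agonist control mean by 3 SD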). The following applies: DAMGO EC20, Fluo-4 calcium flux, at 10 µM; hits give high values.
Test [5] addresses Short transient receptor potential channel 4 (Mus musculus) (UniProt Q9QUQ5). The experiment in a line: inhibitors of mouse TRPC4 channel, confirmation, cell-based, Fluo4, HEK293 TRPC4beta/mu-opioid (AID 2636;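 active means calcium signal cut by more than 3 SD below the full-agonist control yet still positive, in both repeats and the earlier primary screen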). The following applies: DAMGO, Fluo4 calcium flux, at 10 µM; hits give high values.
Test [6] has the same target. The experiment in a line: inhibitors of mouse TRPC4 channel, confirmation, cell-based, second round, Fluo4, HEK293 TRPC4beta/mu-opioid, 1 µM (AID 2637;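 active means calcium signal ratio cut to more than 3 SD under the fully stimulated control mean yet still positive, in both repeats and the primary screen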). The settings on record: Fluo4 calcium flux, DAMGO, at 1 µM; hits give high values.
Test [7] has the same target. Kind of test: mouse TRPC4 channel activators, dose response, cell-based, HEK293 TRPC4/mu-opioid, Fluo-4 calcium (AID 434937).
For test [8] the target is unchanged. The experiment in a line: TRPC4 positive allosteric modulators, dose response, cell-based, HEK293 TRPC4/mu-opioid, Fluo-4 calcium, EC20 DAMGO (AID 434941;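 active means earlier screen potentiator hit that boosts the TRPC4 ion channel at some dose, with a dose response; inactive means no potentiation, no dose response, or not a prior hit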;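 further: calcium entry triggered by an EC20 dose of DAMGO at the co-expressed mu-opioid receptor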).
The target is the same in test [9]. The experiment in a line: mouse TRPC4 channel inhibitors, dose response, cell-based, HEK293 TRPC4/mu-opioid, Fluo-4 calcium (AID 434942;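 active means primary screen inhibitor hit that blocks the TRPC4 channel at some tested dose, yielding a dose curve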).
Test [10] concerns the target Short transient receptor potential channel 6 (Mus musculus) (UniProt Q61143). Kind of test: inhibition of mouse TRPC6 channel, confirmation, selectivity assay for TRPC4 inhibitor project, cell-based, HEK293, membrane potential dye, duplicate (AID 434948;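 active means active in primary screen and both duplicates, each dropping signal beyond three positive-control SD with fluorescence still positive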). The settings on record: HEK293 TRPC6, membrane potential dye fluorescence, at 10 µM, stimulated with maximal-effect acetylcholine; hits give high values.

Test [11] has the same target. The experiment in a line: activation of mouse TRPC6 channel, confirmation, selectivity assay for TRPC4 activator project, cell-based, HEK293, membrane potential dye, duplicate (AID 434950;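 active means membrane potential signal rise above negative control mean plus 3 SD in both duplicates, also active in the earlier TRPC4 screen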). The following applies: HEK293 TRPC6, membrane potential fluorescence, at 10 µM; hits give high values.
Test [12] shares this target. The experiment in a line: TRPC6 potentiation by TRPC4 potentiator hits, confirmation, selectivity assay for TRPC4 potentiator project, HEK293 cells, membrane potential dye, duplicate (AID 434952;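 active means compound raising the membrane signal above positive-control mean plus 3 SD in both repeats, and a primary screen hit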). The settings on record: HEK293 TRPC6, membrane potential dye fluorescence, at 10 µM, maximal acetylcholine added after compound; hits give high values.
The target in test [13] is Short transient receptor potential channel 4 (Mus musculus) (UniProt Q9QUQ5). Kind of test: calcium flux activators in TRPC4/5HT1a cells, counter-screen for TRPC4 activator project, cell-based, second counter screen, HEK293 TRPC4/5HT1a, Fluo-4 (AID 434977;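 active means calcium signal rise above buffer-control mean plus 5 SD in both duplicates, and also a hit in the primary screen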). The following applies: Fluo-4 calcium flux, at 10 µM; hits give high values.
Test [14] in a line: calcium flux inhibitors in TRPC4/5HT1a cells, confirmation, counter-screen for TRPC4 inhibitor project, cell-based, second counter screen, HEK293 TRPC4/5HT1a, Fluo-4 (AID 434978;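 active means primary screen active whose calcium signal fell more than 3 SD beyond the full-serotonin control mean in both duplicate plates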;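 further: serotonin given first at submaximal then at maximal dose after compound preincubation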). The settings on record: Fluo-4 calcium flux, at 10 µM, serotonin added to trigger calcium flux; hits give high values.
Test [15] has as its system TRPC4 (mouse), co-expressed with 5HT1a in HEK293. Kind of test: calcium flux potentiators in TRPC4/5HT1a cells, confirmation, counter-screen for TRPC4 potentiator project, cell-based, second counter screen, HEK293 TRPC4/5HT1a, Fluo-4 (AID 434979;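 active means signal rise over 3 SD above mean of control wells given weak agonist, in both repeats and first screen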). The following applies: Fluo-4 calcium flux, at 10 µM, serotonin added at its EC20 dose; hits give high values.
Test [16] can be described thus: calcium flux activation in mu-opioid HEK293 cells, confirmation, counter-screen for TRPC4 activator project, cell-based, HEK293 mu-opioid receptor line (AID 449723;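 active means hit in primary screen, with calcium signal over 5 SD above buffer well mean in both duplicates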;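 further: counter screen cells carry the mu-opioid receptor alone and lack TRPC4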). The following applies: Fluo-4 calcium fluorescence, at 10 µM; hits give high values.
A short description of test [17]: calcium flux enhancement in mu-opioid HEK293 cells, confirmation, counter-screen for TRPC4 allosteric potentiator project, cell-based, HEK293 mu-opioid receptor line (AID 449724;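 active means calcium signal rise more than 3 SD above the low-dose agonist control mean, in both duplicate plates and the primary screen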). The following applies: Fluo-4 calcium flux, at 10 µM, compound added before EC20 DAMGO stimulus; hits give high values.
Test [18] deals with Short transient receptor potential channel 4 (Mus musculus) (UniProt Q9QUQ5). Kind of test: mouse TRPC4 membrane potential modulation by TRPC6 hits, confirmation, selectivity assay for TRPC6 inhibitor project, cell-based, second specificity screen, HEK293 TRPC4/mu-opioid (AID 2776;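 active means compounds whose fluorescence signal differed from control wells by over 3 SD, either direction, in both duplicate plates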). The settings on record: HEK293 TRPC4/MOR, membrane potential dye fluorescence, at 10 µM, channel activated by saturating DAMGO dose; hits give high values.

Test [19] relates to transient receptor potential cation channel C4 (TRPC4), mouse. Kind of test: mouse TRPC4 modulation by TRPC6 hits, confirmation, selectivity assay for TRPC6 inhibitor project, cell-based, HEK293 TRPC4/mu-opioid, membrane potential dye (AID 2777;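 active means rise or fall in signal beyond 3 SD of buffer-only wells in both replicate plates, either sign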;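 further: integrated kinetic ratio of fluorescence range over baseline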). The settings on record: membrane potential fluorescence, at 10 µM.
Test [20] can be described thus: nonspecific membrane potential effects, parental HEK293, confirmation, counter-screen for TRPC6 inhibitor project, cell-based, second counter screen (AID 2779;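 active means membrane potential signal moving either way by over 3 SD of the maximum-effect control, in both duplicate plates, meaning non-specific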). The following applies: parental HEK293 membrane potential dye fluorescence; at 10 µM; maximal acetylcholine challenge after compound addition.
The nature of test [21]: membrane potential modulation in parental HEK293, confirmation, counter-screen for TRPC6 inhibitor project, cell-based (AID 2780;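 active means membrane potential signal shifting up or down by more than 3 SD of buffer-only wells, on both duplicate plates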;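 on membrane potential signal change: plate controls were buffer EC0 wells for no effect and acetylcholine ECmax wells for full effect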). The following applies: parental HEK293 membrane potential dye fluorescence; at 10 µM. On the technique in general: A counterscreen serves to expose hits that act by an unwanted route or on another target.
For test [22], the target named is Short transient receptor potential channel 6 (Mus musculus) (UniProt Q61143). The experiment in a line: mouse TRPC6 channel inhibitors, confirmation, HEK293 cells, membrane potential dye, duplicate (AID 488960;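 active means fluorescence ratio falls more than 5 SD below the full-stimulation control mean, in both duplicate runs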). The settings on record: ACh-evoked depolarization, at 10 µM; hits give high values.
Test [23] has the same target. Kind of test: mouse TRPC6 channel activators, confirmation, HEK293 cells, membrane potential dye, duplicate (AID 488961;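 active means ratio signal rise beyond 5 SD above unstimulated control wells' mean, seen in both duplicate runs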). The settings on record: HEK293-TRPC6 membrane potential dye fluorescence, FDSS, at 10 µM; hits give high values.

Unmarked numbers belong to inactive results. For some assays here: Results with a measured potency or affinity are listed apart. The list shows a part of the results. Activity calls are given as the source filed them.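 How the source made its calls, unless noted: active means primary screen activator hit with a dose response curve and TRPC4 channel activation at any tested dose; inactive means no activation, no dose response, or not a primary hit.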

Short transient receptor potential channel 6 (Mus musculus), sequence (Q61143 whole entry, looked up): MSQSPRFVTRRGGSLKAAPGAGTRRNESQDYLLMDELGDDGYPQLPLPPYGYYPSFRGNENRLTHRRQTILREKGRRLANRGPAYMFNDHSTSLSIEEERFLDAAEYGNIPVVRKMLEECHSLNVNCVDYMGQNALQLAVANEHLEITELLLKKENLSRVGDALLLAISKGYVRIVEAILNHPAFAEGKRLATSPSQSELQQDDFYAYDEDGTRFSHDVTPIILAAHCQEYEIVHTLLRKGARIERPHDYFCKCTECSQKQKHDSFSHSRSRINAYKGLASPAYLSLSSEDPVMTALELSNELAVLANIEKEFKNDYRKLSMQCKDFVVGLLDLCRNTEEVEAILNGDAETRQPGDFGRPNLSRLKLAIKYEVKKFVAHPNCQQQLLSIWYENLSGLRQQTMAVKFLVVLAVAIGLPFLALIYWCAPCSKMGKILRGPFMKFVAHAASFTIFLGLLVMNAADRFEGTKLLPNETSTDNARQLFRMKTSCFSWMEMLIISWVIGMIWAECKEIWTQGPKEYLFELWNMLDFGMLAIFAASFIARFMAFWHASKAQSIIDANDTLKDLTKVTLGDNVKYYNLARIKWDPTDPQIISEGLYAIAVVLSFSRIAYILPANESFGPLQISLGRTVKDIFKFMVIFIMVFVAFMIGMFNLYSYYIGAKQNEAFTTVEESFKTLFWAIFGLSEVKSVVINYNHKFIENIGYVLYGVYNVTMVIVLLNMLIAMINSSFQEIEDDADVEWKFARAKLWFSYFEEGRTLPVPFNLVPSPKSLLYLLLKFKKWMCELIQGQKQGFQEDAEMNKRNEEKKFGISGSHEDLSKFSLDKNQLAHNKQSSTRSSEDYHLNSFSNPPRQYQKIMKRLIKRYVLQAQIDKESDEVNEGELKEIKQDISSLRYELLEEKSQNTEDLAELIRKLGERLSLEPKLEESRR
Short transient receptor potential channel 4 (Mus musculus), sequence (Q9QUQ5 whole entry, looked up): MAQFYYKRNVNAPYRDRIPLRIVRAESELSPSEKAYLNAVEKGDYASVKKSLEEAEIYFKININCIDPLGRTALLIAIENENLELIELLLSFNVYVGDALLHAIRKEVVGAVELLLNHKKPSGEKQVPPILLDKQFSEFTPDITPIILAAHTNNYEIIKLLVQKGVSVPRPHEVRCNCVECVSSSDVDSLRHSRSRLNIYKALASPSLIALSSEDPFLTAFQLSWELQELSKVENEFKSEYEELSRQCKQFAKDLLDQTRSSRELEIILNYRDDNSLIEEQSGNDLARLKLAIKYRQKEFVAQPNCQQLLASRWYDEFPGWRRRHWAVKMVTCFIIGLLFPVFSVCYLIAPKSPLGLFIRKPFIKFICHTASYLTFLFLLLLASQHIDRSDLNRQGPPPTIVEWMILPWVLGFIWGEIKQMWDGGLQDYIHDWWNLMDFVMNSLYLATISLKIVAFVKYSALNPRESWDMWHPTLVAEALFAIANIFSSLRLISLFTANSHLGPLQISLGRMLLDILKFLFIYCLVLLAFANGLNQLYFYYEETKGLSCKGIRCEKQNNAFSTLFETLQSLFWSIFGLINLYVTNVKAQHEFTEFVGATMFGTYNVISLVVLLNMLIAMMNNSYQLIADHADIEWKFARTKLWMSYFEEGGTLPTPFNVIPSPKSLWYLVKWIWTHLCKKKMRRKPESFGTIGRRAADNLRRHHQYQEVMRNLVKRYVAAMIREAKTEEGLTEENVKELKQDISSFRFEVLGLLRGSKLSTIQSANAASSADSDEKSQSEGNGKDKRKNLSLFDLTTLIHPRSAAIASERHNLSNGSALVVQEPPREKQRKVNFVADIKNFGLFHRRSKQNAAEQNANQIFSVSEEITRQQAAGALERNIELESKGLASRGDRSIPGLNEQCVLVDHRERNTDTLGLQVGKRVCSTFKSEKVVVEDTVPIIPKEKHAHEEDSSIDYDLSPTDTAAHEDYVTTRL

As to `Cc1cc(Nc2ccc3c(c2)OCCO3)c2cccc(C)c2n1`, the result in [1], in test [2], in [3], in test [4], in test [5] and in [6] was inactive. For the same compound, the outcome in test [7], in [8], in test [9], in [10], in test [11] and in test [12] was inactive. In addition, the result in test [13], in [14], in test [15], in [16] and in [17] was inactive.
On to `CCn1c(=O)c2cc(C(=O)N(C)c3cc(C)ccc3OC)sc2c2ccccc21`, for which the result in test [1], in test [2], in test [3], in test [4], in test [6] and in [7] was inactive. Also, the outcome in test [8], in test [9], in [10], in test [11], in test [12] and in [13] was inactive. Also, the result in test [14], in [15], in test [16] and in test [17] was inactive. For the same compound, in [5], the inhibition is 74% (active).
As for `COc1ccc(Cc2noc(CN(C)CC3CCN(Cc4ccccc4)CC3)n2)cc1OC`, the result in test [1], in test [2], in test [3], in test [4], in [5] and in [6] was inactive. Moreover, the result in [7], in [8], in [9], in [10], in test [11] and in test [12] was inactive. Further, the outcome in [13], in test [14], in test [15], in [16] and in test [17] was inactive.
For the compound `CSCC(C)N1CCC(CO)(CCCc2ccccc2)CC1` (configuration not stated), the outcome in test [1], in [2], in [3], in [4], in test [5] and in [6] was inactive. The outcome in test [7], in test [8], in test [9], in [10], in test [11] and in test [12] was inactive. The outcome in test [13], in [14], in test [15], in test [16] and in test [17] was inactive.
As for `CC(=O)N1N=C(c2c(-c3ccccc3)c3cc(C)ccc3[nH]c2=O)CC1c1ccco1` (configuration not stated), the result in [1], in test [2], in [3], in [5], in test [6] and in [7] was inactive. Also, the outcome in test [8], in test [9], in test [10], in test [11], in test [13] and in test [14] was inactive. Also, the result in test [16] and in test [17] was inactive. In addition, the potentiation in test [4] was 10% (active); in test [15], 15.5% (active). The potentiation, percent of control in test [12] was 186% (active).
On to `CC(Nc1nc(N2CCCC2)nc2ccccc12)c1ccccc1` (configuration not stated), for which the outcome in [1], in [2], in [3], in test [4], in [5] and in test [6] was inactive. The result in [18], in test [19], in test [20], in test [21], in test [7] and in test [8] was inactive. Moreover, the outcome in [9], in [10], in [11], in [12], in test [13] and in test [14] was inactive. The result in test [15], in [16], in [17], in test [22] and in test [23] was inactive.
Consider `CC(=O)Cc1nsc(NC(=O)c2csc3c2CCCC3)n1`, for which the outcome in test [1], in [2], in test [3], in [4], in test [5] and in [6] was inactive. Also, the result in test [7], in [8], in test [9], in test [10], in test [11] and in test [12] was inactive. Besides, the result in test [13], in test [14], in test [15], in [16] and in test [17] was inactive.
As for `CCCn1c(=O)c2sccc2n2c(CCCC(=O)NC3CCN(Cc4ccccc4)CC3)nnc12`, the result in [1], in test [2], in [3], in test [5], in [6] and in [7] was inactive. The result in [8], in test [9], in [10], in [11], in [12] and in [13] was inactive. For the same compound, the result in [14], in [16] and in [17] was inactive. Moreover, the potentiation was 7% (active) in test [4] and 7.99% (active) in test [15].
For the compound `COC(=O)[C@@]12CCCN1[C@H](c1ccc(-c3ccc(OC)cc3)cc1)[C@@H]1C(=O)N(C)C(=O)[C@@H]12`, the outcome in test [1], in test [2], in [3], in test [5], in [6] and in test [7] was inactive. Also, the outcome in test [8], in test [9], in [10], in test [11], in [12] and in test [13] was inactive. Also, the outcome in test [14], in test [16] and in test [17] was inactive. Besides, the potentiation is 32% (active) in [4] and 111% (active) in test [15].
As to `CCCCOc1ccc(CSC(=N)N)cc1[N+](=O)[O-]`, the result in test [1], in [2], in test [3], in test [4], in test [5] and in [6] was inactive. The compound was called inactive in [19], in test [20], in [7], in [8], in test [9] and in test [10]. In addition, the result in test [11], in test [12], in test [13], in test [14], in [16] and in test [17] was inactive. Also, the call in [22] and in test [23] was inactive. Besides, the inhibition in test [18] was 77.5% (active). The membrane potential signal change in test [21] is -186% (active). Also, the potentiation in test [15] is 22.3% (active).

In general, inhibition refers to how much of the control response was suppressed.
